# Pf growth 96h: Primary qHTS for delayed death inhibitors of the malarial parasite plastid, 96 hour incubation. P. falciparum luciferase reporter growth, 96 h. Potency, µM (highest dose often 28.7 µM), for the others: at the highest dose activity change, negative = inhibition, actives largely listed as inhibitors. 6.9% of 320,000 active; note: potency is the fitted concentration of half-maximal effect; % is set by controls: 0 for no effect and ±100 for the full control effect
#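 Compounds incubated with erythrocytes infected by luciferase-expressing P. falciparum (2% hematocrit, 0.05% parasitemia final) for 96 hours, 37 C in 5% CO2. Growth inhibition scored as decreased luciferase luminescence.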
# NS1 inh: qHTS Assay for Inhibitors of Influenza NS1 Protein Function; Potency, µM (doses to about 46.1 µM), without a hit: at the top dose activity, positive = more growth; 0.4% of 270,000 active; AID 2326, 2010; calls by dose curve; note: potency is the fitted concentration of half-maximal effect; actives are rising curves; nearly all actives have a fitted effect of over 50% in size
#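 A cell-based growth assay was used: compounds that relieve NS1-induced slow growth of budding yeast raise OD600. Assay medium was yeast nitrogen base with ammonium sulphate and -URA supplement, pH 6.0, with 2% galactose.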
# Cycloheximide cs: Cycloheximide Counterscreen for Small Molecule Inhibitors of Shiga Toxin; cell reporter, cycloheximide protein synthesis inhibition counterscreen; max response, %; 12% of 300,000 active; in the data active = max response mostly above about 13%, no sharp cut-off; inactive = mostly below about 14%; note: read at 38.3 µM for the half of the compounds with a filed dose; 0% is about no effect
# Pf growth 48h: Primary qHTS for delayed death inhibitors of the malarial parasite plastid, 48 hour incubation; 5.9% of 310,000 active; Potency, µM (highest dose often 28.7 µM), for the others: at the highest dose activity change, negative = inhibition, most hits filed as inhibitors; P. falciparum luciferase growth in erythrocytes, 48 h; note: potency is the fitted concentration of half-maximal effect; % is set by controls: 0 for no effect and ±100 for the full control effect
#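 Compounds are pin-transferred into medium, infected erythrocytes (2% hematocrit, 0.1% parasitemia final) are added, and plates sit one parasite generation at 37 C in 5% CO2. Detection reagent is then added and luminescence measured.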
# Shiga toxin inh: A qHTS for Small Molecule Inhibitors of Shiga Toxin; Vero cells, Shiga toxin protein synthesis inhibition reporter; 9.2% of 290,000 active; inhibition, % at 38.7 µM; in the data active = inhibition mostly above about 28%, no sharp cut-off; inactive = mostly below about 43%; note: 0% is about no effect
# Active calls of the source: *; ? = inconclusive; . = no result shown; [ ] = remark or other dose. An excerpt weighted towards active compounds, which were near 21% of everything screened. Unless noted, calls come from the whole dose curve; as a rule, active = well fitted inhibition curve with a large enough effect; inconclusive = small, poorly fitted or top-dose-only effect, or another doubt; inactive = no such curve, though single readings can be large or run the other way.
SMILES,Pf growth 96h,NS1 inh,Cycloheximide cs,Pf growth 48h,Shiga toxin inh
O=C(NC1CCCCCC1)C1CCN(C(=O)c2ccc(Br)cc2)CC1,?,-4.1%,-2.2,-4.9%,-7.0
Cc1ccc(Nc2nc3ccccc3s2)cc1,43.6%,-0.1%,28.8*,124.7%,72.1*
CCOc1ccc(NC(=O)CC2C(=O)NCCN2C(=O)Nc2ccccc2)cc1 (stereo not given),14.7µM*,-3.4%,-2.2,4.9%,7.8
CCCNC(=O)c1c(CSc2ccccc2)noc1C(=O)NCc1ccccc1,14.7µM*,-19.1%,2.2,?,-1.2
Cc1ccc2oc(=O)n(CCOc3ccccc3)c2c1,-17.7%,-11.2%,35.1*,?,39.3*
COc1cccc2c1C(=O)c1c(O)c3c(c(O)c1C2=O)C[C@@](O)(C(=O)CO)C[C@@H]3O[C@H]1C[C@H](N)[C@H](OC2CCCCO2)[C@H](C)O1 (stereo not given in full),4.26µM*,.,.,3.79µM*,.
Cc1cccc(C(=O)Nc2nnc(COc3ccccc3)s2)c1,10.9%,-2.9%,-2.9,13.4%,-8.8
Cc1ccc(OC(=O)N2CCOCC2)cc1,36.8%,-4.1%,30.4*,68.0%,48.3*
COc1cc(C2/C(=C(\O)c3ccc4c(c3)CC(C)O4)C(=O)C(=O)N2CC2CCCO2)cc(OC)c1OC (stereo not given),9.6%,5.0%,-2.7,-1.4%,-3.1
Cc1ccc(/C=N/NC(=O)c2cc(-c3ccccc3)nc3ccccc23)o1,-19.8%,2.2%,11.7,-17.3%,3.0
Cc1cc2nc(CO)[nH]c2cc1C,79.6%,0.5%,-0.2,18.8%,21.3
CCOC(=O)C1(CCOc2ccccc2)CCN(Cc2ccc(O)c(Cl)c2)CC1,?,4.8%,-1.7,?,12.0
COc1ccc(-c2nnn(CC(=O)N(Cc3cccs3)C(C)C(=O)NCCC(C)C)n2)cc1OC (stereo not given),.,-2.1%,-4.8,?,-33.4
O=C(Nc1cccnc1Cl)c1cccc(F)c1,48.9%,7.2%,9.8,13.6%,5.7
CSCCC(NS(=O)(=O)c1ccc(C)cc1)C(=O)N1CCN(C(c2ccccc2)c2ccccc2)CC1 (stereo not given),6.57µM*,.,.,3.7µM*,.
CCCNC(=O)c1ccc(COc2cccc3ccccc23)o1,?,-25.2%,7.8,?,8.4
CCn1cc(C(=O)O)c(=O)c2cc(F)c(N3CCNCC3)cc21,1.61µM*,-4.2%,2.8,?,-9.0
O=C(N/N=C/c1ccco1)C1CC1c1ccccc1 (stereo not given),15.8%,-12.4%,-4.0,-12.5%,-4.2
Cn1c(=O)c2c(nc(Sc3ncnn3CC(=O)NC3CCCCC3)n2C)n(C)c1=O,0.3%,3.3%,-3.8,-8.8%,12.5
Cc1ccc2nc(NCc3ccccc3)c(C=NCc3ccccc3)c(=O)n2c1,-8.4%,-17.7%,2.0,42.7%,13.9
CCC(C)Nc1nc(-c2ccc3c(c2)NC(=O)CO3)cs1 (stereo not given),-1.9%,14.1%,28.2,93.6%,50.4*
O=C(Cc1ccccc1)NNC(=O)Nc1ccc(Cl)c(Cl)c1,28.7%,-2.6%,-2.1,19.9%,-11.7
CCC(=O)c1ccc(OC(=O)N2CCOCC2)cc1,65.5%,19.1%,22.5*,53.3%,33.1*
Cc1nc2ccccn2c1C(=O)/C=C/c1ccc(F)cc1,?,-86.2%,54.5*,26.8%,94.8*
O=C(Nc1ccc(CN2CCOCC2)cc1)c1ccc(Cl)cc1Cl,12.6%,3.2%,16.5*,-31.6%,10.7
SMILES,Pf growth 96h,NS1 inh,Cycloheximide cs,Pf growth 48h,Shiga toxin inh
COC(=O)c1ccc(NC(=O)COc2ccc([N+](=O)[O-])cc2)cc1,0.0%,0.8%,4.0,?,-1.2
O=C(NC(=S)Nc1ccc(CN2CCOCC2)cc1)c1ccccc1[N+](=O)[O-],13.2%,-5.2%,13.4,-11.8%,2.3
O=C(CC1C(=O)NCCN1Cc1ccc(-c2ccccc2)cc1)NCc1ccccc1 (stereo not given),6.57µM*,0.8%,-2.8,-5.6%,-7.2
O=C(N/N=C/c1ccc(O)cc1)c1cc(-c2ccccc2)nc2ccccc12,1.2%,-2.2%,34.0*,15.7%,65.3*
CC1CCN(CCCNC(=O)c2ccc3c(=O)n(Cc4ccc(Cl)cc4)c(=S)[nH]c3c2)CC1,32.7%[5.75 µM],.,2.4,13.1µM*,-13.4
CCCc1cc(C(=O)Nc2cccc(Cl)c2C)no1,-16.5%,-18.7%,52.2*,102.2%,65.8*
